Compound activity as filed in PubChem BioAssay.
ssDAF-12 act = S. stercoralis DAF-12 nuclear receptor activators, primary screen, cell-based, luminescence, HEK293, GRIP1 co-expression, lit1-tk-luc. HEK293 ssDAF-12/GRIP1 lit1-tk-luc reporter; % of 3 µM dafachronic acid response. activation, % at 6.8 µM. Nuclear hormone receptor DAF-12 (Strongyloides stercoralis). AID 652126, 2013. hit rate 1% among 370,000;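 active = activation above the mean over all tested compounds plus 3 SD, cut at about 0.9% in these data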;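 also: 0% = DMSO-only wells and 100% = 3 µM delta7-dafachronic acid wells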
AHR act = AHR activators, primary screen, cell-based, luminescence, luciferase reporter, human. AHR-responsive luciferase reporter cells. activation, % at 5 µM. AID 2796, 2010. hit rate 2.5% among 320,000; in the data active = activation above about 47%;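 also: 0% = vehicle wells and 100% = reference agonist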
DAX1 inh-1 = DAX1 (NR0B1) inhibitors on StAR promoter, primary screen, cell-based, luminescence, SF-1 (NR5A1), full-length DAX-1 | HEK293T StAR-luciferase reporter, SF-1/DAX-1 repression relief | inhibition, % at 6.8 µM | hit rate 1.1% among 370,000;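 active = inhibition above the mean over all tested compounds plus 3 SD, cut at about 3.6% in these data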;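 also: 0% = DAX-1 cells with DMSO and 100% = cells lacking DAX-1 with DMSO; higher inhibition means more luminescence from relief of DAX-1 repression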
hcDAF12 agonist = H. contortus DAF-12 nuclear receptor activators, primary screen, cell-based, luminescence, HEK293, lit1-tk-luc reporter; HEK293 hcDAF-12 lit1-tk-luc reporter; 0% DMSO, 100% Δ7-dafachronic acid; activation, % at 6.8 µM; hit rate 1.4% among 370,000; AID 652067, 2013;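 active = activation above the mean of all tested compounds plus 3 SD, cut at about 5.5% in these data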;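 also: 100% = response to 3 µM Δ7-dafachronic acid high control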
hgDAF12 agonist = H. glycines DAF-12 receptor agonists, primary screen, cell-based, luminescence, HEK293, GAL4 fusion, UAS-luciferase; Nuclear hormone receptor DAF-12 (Heterodera glycines), GAL4 fusion; HEK293 GAL4-hgDAF12 UAS-luciferase reporter, agonist luminescence; normalized to butyrate control; activation, % at 6.8 µM; hit rate 1.8% among 370,000; AID 687014, 2013;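 active = activation above a cutoff set at the mean of all screened compounds plus 3 SD, cut at about 10% in these data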;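 also: 0% = DMSO wells and 100% = sodium butyrate wells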
DAX1 inh-2 = DAX1 (NR0B1) inhibitors, primary screen, cell-based, HEK293, Gal4-DAX1, luciferase luminescence | HEK293 Gal4-DAX1 luciferase reporter | inhibition, % at 6.75 µM | hit rate 0.99% among 340,000;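 active = inhibition above the mean over all tested compounds plus 3 SD, cut at about 4.2% in these data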;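 also: 0% = DAX1-transfected cells with DMSO and 100% = empty-vector control cells with DMSO; inhibition shows as a rise in luminescence from relieved DAX1 repression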
Target sequence (P51843 207-470 limits assumed): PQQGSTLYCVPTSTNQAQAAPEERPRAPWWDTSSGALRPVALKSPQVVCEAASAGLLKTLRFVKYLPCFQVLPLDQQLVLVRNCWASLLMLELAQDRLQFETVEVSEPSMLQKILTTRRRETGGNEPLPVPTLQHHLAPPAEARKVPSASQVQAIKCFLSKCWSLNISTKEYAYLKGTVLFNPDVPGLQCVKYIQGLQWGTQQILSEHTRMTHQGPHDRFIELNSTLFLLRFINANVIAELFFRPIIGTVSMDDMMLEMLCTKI
Starred values were filed as active, the others as inactive; · = no result shown. Rows were chosen to be rich in hits. Some 5.7% of all compounds tested hit in one or more screens of this group.

SMILES	ssDAF-12 act	AHR act	DAX1 inh-1	hcDAF12 agonist	hgDAF12 agonist	DAX1 inh-2
NS(=O)(=O)c1ccc(NC(=O)CSC2CCCCC2)cc1	-1	3	1	-1	2	0
O=C(COC(=O)c1cccc(F)c1)Nc1cccc(S(=O)(=O)N2CCOCC2)c1	-1	·	1	1	1	2
Clc1ccc(OCc2cn3ccccc3n2)c2ncccc12	0	49*	3	1	9	2
Cc1ccc2nc(C3CCCCC3)[nH]c2c1	0	46	2	2	12*	4.7*
COc1ccc2nc(NC(=O)C3CSC4(C)CCC(=O)N34)sc2c1 (configuration not stated)	0	5	1	-1	3	2
CC1=C/C(=C(\c2cc(C)c(O)c(Br)c2)c2ccccc2S(=O)(=O)O)C=C(Br)C1=O	-2	-3	0	-1	-1	-3
COc1cccc(C2C3=C(N=C4SCC(=O)N42)c2ccccc2CC3)c1OC (configuration not stated)	-1	4	1	0	2	0
O=C(Oc1ccc2c(-c3ccccc3)cc(=O)oc2c1)c1cccs1	-2	-2	0	0	6	4.4*
CS(=O)(=O)N(CC(=O)Nc1ccccc1)c1cccc(Cl)c1Cl	-1	13	-1	-2	0	2
CCn1c(NC(=S)Nc2ccccc2)nc2ccccc21	0	56*	1	2	1	2
Cc1cnc(C(=O)OCC(=O)Nc2ccc(Cl)cn2)cn1	-1	5	2	0	2	2
CCc1noc(N)c1C(=O)Nc1ccc(Cl)cc1	-1	76*	0	-2	0	1
O=S(=O)(NCc1csc(-c2cccnc2)n1)c1cccs1	0.9*	19	1	0	3	0
COc1cc([N+](=O)[O-])ccc1NC(=O)c1cccc(NC(=O)C(C)C)c1	-2	47*	-1	-4	-1	-1
Nc1nc2ccc(Oc3ccccc3)cc2s1	0	·	1	1	12*	0
COc1ccc(NC(=S)N2CCN(c3ccccn3)CC2)cc1	-1	-2	0	-1	0	-1
Cc1ccc(SCC(=O)Nc2ccccc2N2CCOCC2)cc1	-2	2	-1	0	-1	0
CCNC(=S)NNC(=O)c1csc(CC)c1	-1	2	0	-1	6	7.0*
CC1(OC(=O)CCc2ccccc2)C(=O)C=C2C=C(c3ccc(C#N)cc3)N(c3ccccc3)C=C2C1=O (configuration not stated)	-1	4	0	-1	1	-1
Cc1cc(C(=O)N/N=C/c2cc(Br)ccc2OC(=O)c2ccccc2Cl)n[nH]1	-1	65*	-4	-1	-3	-1
CC(C)(C)c1cccc(/C=N/O)c1O	-2	0	1	-2	1	1
O=C(O)c1ccc(NC(=O)c2ccccc2NC(=O)c2ccccc2Cl)cc1	-1	0	0	-2	-1	4.5*
Cc1ccc(SC(C)C(=O)Nc2ccccc2C(=O)N2CCOCC2)cc1 (configuration not stated)	-1	0	0	-1	0	0
CC(=O)Nc1cccc(OCCCNC(=O)c2cccc3ccccc23)c1	-1	22	0	2	2	·
Cn1c(N/N=C/c2c[nH]c3ccccc23)nc2ccccc21	1	56*	1	5.6*	-1	1
SMILES	ssDAF-12 act	AHR act	DAX1 inh-1	hcDAF12 agonist	hgDAF12 agonist	DAX1 inh-2
CCCCOc1ccc(-c2csc(N)n2)cc1[N+](=O)[O-]	0	-6	2	2	11*	3
Clc1ccc(-c2n[nH]c3c2Cc2ccccc2-3)cc1Cl	·	60*	·	·	·	·
O=C(Nc1ccc(Cl)c(Cl)c1)Nc1ccccc1C(=O)O	0	3	4.1*	4	2	-2
CC(C)NC(=O)c1ccc(N2CCOCC2)nc1	-2	3	-1	-1	1	0
COC(OC)C(C)NC(=O)NC(=O)c1ccccc1Cl (configuration not stated)	-1	-1	0	1	2	3
Cn1c(/N=C/c2c(O)ccc3ccccc23)nc2ccccc21	1.3*	37	-1	0	-3	0
O=C(N/N=C/c1cccs1)c1cccc2cc[nH]c12	0	33	1	1	2	1
C#Cc1ccc([C@H]2C=C(C(=O)OCC=C)O[C@@H](OCCCCO)C2)cc1	-1	49*	0	-1	-1	-1
CCN1CCN(CCCNC(=O)C2CCN(c3nnc(-n4c(C)ccc4C)s3)CC2)CC1	-1	51*	-1	0	-1	1
C=C(C)c1cccc(C(C)(C)NC(=O)Nc2nncs2)c1	-1	10	0	-2	-2	4.8*
CC1(C)Cc2nc3sc(C(=O)O)c(N)c3cc2CS1	·	2	·	·	·	·
Cc1ccc(CS(=O)(=O)c2ccccc2-c2nnc(-c3ccc(Cl)cc3)o2)cc1	-1	-1	0	-1	1	-1
CC(C)N1CC(C(=O)Nc2ccc(F)c(Cl)c2)CC1=O (configuration not stated)	-1	-1	0	-1	1	-1
Clc1cccc(N/N=C(\Cc2nc3ccccc3[nH]2)c2ccccc2)c1	0	64*	1	-1	7	2
Cc1cc(Nc2ccc(F)c(Cl)c2)n2nc(C)nc2n1	-1	6	-1	-1	-3	0
Cc1ccc(CSc2ccc3nnc(-c4cccnc4)n3n2)cc1	-1	71*	0	-4	-4	0
CCOP(=O)(OCC)C(NC(=O)Nc1ccc(Cl)cc1)C(=O)N(CC)CC (configuration not stated)	1.5*	3	0	0	3	1
CNC(=O)CSc1nnc(-c2cccnc2)n1-c1ccc(C)cc1	0	-1	-1	-2	0	4.4*
COC(=O)c1[nH]c2cc(C)ccc2c1NC(=O)CN1CCN(C(=O)c2ccco2)CC1	-1	67*	0	2	0	-1
c1cncc(-c2csc(NCc3ccco3)n2)c1	0	37	0	-1	8	-1
COc1ccc(C(Nc2cc(C)ccn2)c2ccc3ccc(C)nc3c2O)cc1 (configuration not stated)	-1	1	-1	1	-3	-1
